Drawing on ChEMBL document CHEMBL1201862, “PubChem BioAssay data set” (2004), this text covers GI50 for eight substances.

Hit rate of the full screen: of about 58,000 sequences, about 3,600 (6.2%) were called active. No stated cut-off is given here; in the data, active = GI50 up to about 1.1 µM and inactive = higher. The list comes from a sample in which actives are over-represented; it also holds similar and randomly drawn sequences. Results with a measured potency or affinity are listed apart.

This assay relates to NCI-H23.
A word on the GI50: it is the concentration that inhibits growth by half. Low values mean greater sensitivity of the cells, high ones lower sensitivity of the cells. Turning to “mu-(1,7-nanodiamine-N,N')bis-(cis-aminedichloroplatimum (II)), CHEMBL2146215”, the GI50 came out at 4.37 µM.
“[Bis(aminomethyl)pentamethylenesilane]tetrachloropaltinum(IV), CHEMBL2146204” showed a GI50 of 1.51 µM.
Regarding CISPLATIN, CHEMBL11359, the GI50 turned out to be 0.783 µM.
The same measure for “[Bis(aminomethyl)pentamethylenesilane]dichloropaltinum(II), CHEMBL2146202”: 4.59 µM.
Consider “[Bis(aminomethyl)dimethylsilane]tetrachloroplatinum(IV), CHEMBL2146190”, for which growth was halved (GI50) at 3.98 µM.
As to “[Bis(aminomethyl)tetramethylenesilane]dichloropaltinum(II), CHEMBL2146205”, the GI50 stood at 13.5 µM.
Consider “[Bis(aminomethyl)tetramethylenesilane]tetrachloropaltinum(IV), CHEMBL2146189”, for which it took 3.33 µM to inhibit growth by half (GI50).
“[Bis(aminomethyl)diethylsilane]tetrachloroplatinum(IV), CHEMBL2146203” registered a GI50 of 2.79 µM.
